Data published in PubChem BioAssay AID1159580 (chemical genetic matrix, 2015).
About 2,000 (36%) of roughly 5,500 compounds were called active. Inconclusive results (about 18%) are left out. No stated cut-off is given here; in the data, active means normalized growth mostly below about 0.91 (no sharp cut-off); inconclusive means no clear call, values can overlap the other calls; inactive means mostly above about 0.92. Some of the results follow.

Test: chemical genetic growth profiling, strain panel (AID 1159580);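 further: tested at 20 µM; growth read once vehicle control cultures reached saturation at 30 °C; 1 = growth at the plate median or of vehicle wells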
Conditions: S. cerevisiae deletion strains, growth OD

Measured: normalized growth

COc1cc(-c2cc(=O)c3c(O)c(OC)c(OC)c(OC)c3o2)cc(OC)c1OC
inactive: locus YAL021C, strain ccr4, stronger effect = lower value 1.01 | locus YAL026C, strain drs2, stronger effect = lower value 1.01 | locus YAL030W, strain snc1, stronger effect = lower value 1.01 | locus YBL061C, strain skt5, stronger effect = lower value 1.01 | locus YBR009C, strain hhf1, stronger effect = lower value 1.01 | locus YBR023C, strain chs3, stronger effect = lower value 1.01 | locus YBR171W, strain sec66, stronger effect = lower value 1.01 | locus YBR231C, strain swc5, stronger effect = lower value 1.01 | locus YBR279W, strain paf1, stronger effect = lower value 0.998 | locus YCL011C, strain gbp2, stronger effect = lower value 1.01 | locus YCL016C, strain dcc1, stronger effect = lower value 1.01 | locus YCL061C, strain MRC1, stronger effect = lower value 1.03 | locus YCL069W, strain vba3, stronger effect = lower value 1.01 | locus YCR088W, strain abp1, stronger effect = lower value 1.01 | locus YDL005C, strain med2, stronger effect = lower value 1.02 | locus YDL040C, strain nat1, stronger effect = lower value 1.01 | locus YDR001C, strain nth1, stronger effect = lower value 1.01 | locus YDR069C, strain doa4, stronger effect = lower value 1.02 | locus YDR137W, strain rgp1, stronger effect = lower value 0.997 | locus YDR159W, strain sac3, stronger effect = lower value 1.03 | locus YDR195W, strain ref2 1.02 | locus YDR297W, strain sur2, stronger effect = lower value 1.01 | locus YDR334W, strain swr1, stronger effect = lower value 1.01 | locus YDR335W, strain msn5, stronger effect = lower value 1.03 | locus YDR392W, strain spt3, stronger effect = lower value 0.97 | locus YEL003W, strain gim4, stronger effect = lower value 1.01 | locus YEL037C, strain rad23, stronger effect = lower value 1.01 | locus YEL061C, strain CIN8 (second series), stronger effect = lower value 1.01 | locus YER015W, strain faa2, stronger effect = lower value 1.01 | locus YER016W, strain bim1, stronger effect = lower value 1.02 | locus YER111C, strain swi4, stronger effect = lower value 1 | locus YER155C, strain BEM2 (second series), stronger effect = lower value 1 | locus YFR010W, strain ubp6, stronger effect = lower value 1.01 | locus YGL167C, strain pmr1, stronger effect = lower value 1.02 | locus YGL173C, strain kem1, stronger effect = lower value 1.01 | locus YGL227W, strain vid30, stronger effect = lower value 1.01 | locus YGL240W, strain doc1, stronger effect = lower value 1.04 | locus YGL253W, strain hxk2, stronger effect = lower value 1 | locus YHR013C, strain ard1, stronger effect = lower value 1 | locus YHR027C, strain rpn1, stronger effect = lower value 1.01 | locus YHR142W, strain chs7, stronger effect = lower value 0.99 | locus YJL092W, strain hpr5, stronger effect = lower value 1.02 | locus YJL095W, strain BCK1 (second series), stronger effect = lower value 1.01 | locus YJL115W, strain asf1, stronger effect = lower value 1.01 | locus YJL129C, strain trk1, stronger effect = lower value 1 | locus YJL154C, strain vps35, stronger effect = lower value 1.01 | locus YJL164C, strain tpk1, stronger effect = lower value 0.999 | locus YJL166W, strain qcr8, stronger effect = lower value 1.01 | locus YJL187C, strain SWE1, stronger effect = lower value 1.01 | locus YKL160W, strain elf1, stronger effect = lower value 1.01 | locus YKR026C, strain gcn3, stronger effect = lower value 1.01 | locus YKR091W, strain srl3, stronger effect = lower value 1.01 | locus YLL001W, strain dnm1, stronger effect = lower value 1.02 | locus YLL026W, stronger effect = lower value 1.01 | locus YLL041C, strain sdh2, stronger effect = lower value 1.01 | locus YLR027C, strain aat2, stronger effect = lower value 1.01 | locus YLR221C, strain rsa3, stronger effect = lower value 1 | locus YLR258W, strain gsy2, stronger effect = lower value 1.01 | locus YLR262C, strain YPT6 (second series), stronger effect = lower value 1.01 | locus YLR320W, strain mms22, stronger effect = lower value 1.02 | locus YLR342W, strain FKS1, stronger effect = lower value 1.02 | locus YLR357W, strain rsc2, stronger effect = lower value 0.994 | locus YLR370C, strain arc18, stronger effect = lower value 1.02 | locus YLR384C, strain iki3, stronger effect = lower value 1.01 | locus YML120C, strain ndi1, stronger effect = lower value 1 | locus YMR058W, strain fet3, stronger effect = lower value 1 | locus YMR125W, strain sto1, stronger effect = lower value 0.999 | locus YMR129W, stronger effect = lower value 1.01 | locus YMR205C, strain PFK2, stronger effect = lower value 1.02 | locus YMR231W, strain pep5, stronger effect = lower value 1.01 | locus YNL071W, strain lat1, stronger effect = lower value 1 | locus YNL209W, strain ssb2, stronger effect = lower value 1 | locus YNL248C, strain rpa49, stronger effect = lower value 1 | locus YNL322C, strain KRE1 (second series), stronger effect = lower value 1.02 | locus YNR049C, strain mso1, stronger effect = lower value 1.01 | locus YOR001W, strain rrp6, stronger effect = lower value 0.999 | locus YOR070C, strain gyp1, stronger effect = lower value 1 | locus YOR080W, strain dia2, stronger effect = lower value 1.01 | locus YOR083W, strain WHI5, stronger effect = lower value 0.995 | locus YOR106W, strain vam3, stronger effect = lower value 1 | locus YOR265W, strain rbl2, stronger effect = lower value 1.01 | locus YOR270C, strain vph1, stronger effect = lower value 0.99 | locus YOR290C, strain snf2, stronger effect = lower value 0.933 | locus YPL051W, strain arl3, stronger effect = lower value 1 | locus YPL078C, strain atp4, stronger effect = lower value 0.999 | locus YPL106C, strain sse1, stronger effect = lower value 1.03 | locus YPL240C, strain hsp82, stronger effect = lower value 1.01
